Measured values as given in the supplement of paper PMC12350171.
Structures can show the parent of a compound that is named as a salt.

Key:
Conditions in all cases: 20 µM
[1] = tested on: Salmonella enterica typhimurium; test: growth AUC normalised to DMSO control (fraction of control); higher = less growth inhibition, active = hit call of the paper
Method in brief: (§1)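 After two anaerobic passages, pathogens were added at a starting OD578 of 0.01 to pre-reduced mGAM plates holding compound at 20 μM with 1% DMSO; hemin and NAD were supplemented for Haemophilus parainfluenzae. Sealed with breathable membranes, plates were read at OD578 hourly for 24 h, in three biological replicates. The trapezoidal rule, applied up to the exponential-to-stationary transition, gave the growth-curve AUC, which was normalised to DMSO controls on the same plate.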

Shigella flexneri = test: as above
Method in brief: as §1

Vibrio cholerae = test: as above
Method in brief: as §1

[2] = tested on: Yersinia pseudotuberculosis; test: as above
Method in brief: as §1

P. vulgatus RND KO = test: growth AUC normalised to DMSO control (median) (fraction of control); higher = less growth inhibition, active = hit call of the paper
Method in brief: (§2)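 In 96-well plates of mGAM seeded at OD578 0.01, strains that had been passaged twice overnight without oxygen were exposed to approved-drug library compounds at 20 μM with 1% DMSO. Hourly OD578 readings were taken for 24 h in an anaerobic incubator. The trapezoidal-rule area under the curve, with curves truncated at entry into stationary phase, was expressed relative to same-plate vehicle wells as the median of three biological replicates.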

P. vulgatus WT = test: as above
Method in brief: as §2

[3] = tested on: S. enterica typhimurium WT; test: as above
Method in brief: as §2

[4] = tested on: S. enterica typhimurium tolC KO; test: as above
Method in brief: as §2

Measured: growth AUC normalised to DMSO control
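Throughout, for growth AUC normalised to DMSO control (median): active when median AUC fell below 0.1.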

C[C@]12CC[C@H]3[C@@H](CCC4=CC(=O)CC[C@@]43C)[C@@H]1CC[C@@H]2C(=O)CO [Deoxycorticosterone]
inactive: [1] 1 | Shigella flexneri 1.03 | Vibrio cholerae 1.03 | [2] 1.03 | P. vulgatus RND KO 1.07 | P. vulgatus WT 1.07 | [3] 1 | [4] 0.933

Clc1ccc2nsnc2c1NC1=NCCN1 [Tizanidine hydrochloride]
inactive: [1] 0.977 | Shigella flexneri 0.988 | Vibrio cholerae 0.993 | [2] 1 | P. vulgatus RND KO 0.992 | P. vulgatus WT 1 | [3] 1.01 | [4] 0.998

c1ccc(C2CN3CCSC3=N2)cc1 (stereo not drawn) [Tetramisole hydrochloride]
inactive: [1] 1.01 | Shigella flexneri 1.03 | Vibrio cholerae 1.01 | [2] 1.01

CCCCNc1ccc(C(=O)OCCN(C)C)cc1 [Tetracaine hydrochloride]
inactive: [1] 1.01 | Shigella flexneri 1.01 | Vibrio cholerae 1.01 | [2] 1 | P. vulgatus RND KO 1.04 | P. vulgatus WT 1.07 | [3] 0.999 | [4] 0.993

N=C(N)NC(=O)Cc1c(Cl)cccc1Cl [Guanfacine hydrochloride]
inactive: [1] 0.983 | Shigella flexneri 0.971 | Vibrio cholerae 1.02 | [2] 0.988 | P. vulgatus RND KO 1.02 | P. vulgatus WT 1.04 | [3] 0.989 | [4] 0.966

Cc1ccc(NC(=O)c2ccc(CN3CCN(C)CC3)cc2)cc1Nc1nccc(-c2cccnc2)n1 [Imatinib]
inactive: [1] 1.03 | Shigella flexneri 1.06 | Vibrio cholerae 1.12 | [2] 0.991 | P. vulgatus RND KO 1.12 | P. vulgatus WT 1.09 | [3] 1.03 | [4] 0.259

CN1CC2c3ccccc3Oc3ccc(Cl)cc3C2C1 (stereo not drawn) [Asenapine maleate]
active: Vibrio cholerae 0.837
inactive: [1] 0.954 | Shigella flexneri 0.974 | [2] 0.976 | P. vulgatus RND KO 0.939 | P. vulgatus WT 0.948 | [3] 0.973 | [4] 0.935

CC(=O)NC[C@H]1CN(c2ccc(N3CCOCC3)c(F)c2)C(=O)O1 [Linezolid]
active: [1] 0.885 | Shigella flexneri 0.806 | Vibrio cholerae 0.0187 | P. vulgatus RND KO 0.00951 | P. vulgatus WT 0.011
inactive: [2] 0.916 | [3] 0.918 | [4] 0.223

CCN[C@H]1C[C@H](C)S(=O)(=O)c2sc(S(N)(=O)=O)cc21 [Dorzolamide hydrochloride]
inactive: [1] 1.02 | Shigella flexneri 1.04 | Vibrio cholerae 1.04 | [2] 1.03 | P. vulgatus RND KO 1.05 | P. vulgatus WT 1.05 | [3] 1 | [4] 1.01

Nc1ccn([C@@H]2O[C@H](CO)[C@@H](O)[C@@H]2O)c(=O)n1 [Cytarabine]
inactive: [1] 1 | Shigella flexneri 0.998 | Vibrio cholerae 1 | [2] 0.986 | P. vulgatus RND KO 0.993 | P. vulgatus WT 0.989 | [3] 0.998 | [4] 0.997

CN(C)CCC[C@@]1(c2ccc(F)cc2)OCc2cc(C#N)ccc21 [Escitalopram oxalate]
inactive: [1] 1 | Shigella flexneri 0.991 | Vibrio cholerae 0.976 | [2] 0.99 | P. vulgatus RND KO 1.01 | P. vulgatus WT 1 | [3] 0.989 | [4] 0.982

Cc1cccc(CN2CCN(C(c3ccccc3)c3ccc(Cl)cc3)CC2)c1 (stereo not drawn) [Meclozine dihydrochloride]
inactive: [1] 0.989 | Shigella flexneri 0.961 | Vibrio cholerae 0.885 | [2] 0.987 | P. vulgatus RND KO 1 | P. vulgatus WT 0.992 | [3] 1 | [4] 1

CCOC(=O)[C@H](CCc1ccccc1)N[C@@H](C)C(=O)N1Cc2ccccc2C[C@H]1C(=O)O [Quinapril hydrochloride]
inactive: [1] 0.986 | Shigella flexneri 0.967 | Vibrio cholerae 0.988 | [2] 1.01 | P. vulgatus RND KO 0.995 | P. vulgatus WT 0.982 | [3] 0.982 | [4] 0.996

CC[C@H]1OC(=O)[C@H](C)[C@@H](O[C@H]2C[C@@](C)(OC)[C@@H](O)[C@H](C)O2)[C@H](C)[C@@H](O[C@@H]2O[C@H](C)C[C@H](N(C)C)[C@H]2O)[C@](C)(O)C[C@@H](C)/C(=N\OCOCCOC)[C@H](C)[C@@H](O)[C@]1(C)O [Roxithromycin]
active: [1] 0.84 | Shigella flexneri 0.82 | Vibrio cholerae 0.0242 | P. vulgatus RND KO 0.0176 | P. vulgatus WT 0.0119 | [4] 0.0779
inactive: [2] 0.954 | [3] 0.899

CC1CCc2c(N3CCC(O)CC3)c(F)cc3c(=O)c(C(=O)O)cn1c23 (stereo not drawn) [Nadifloxacin]
active: [1] 0.00794 | Shigella flexneri 0.0399 | Vibrio cholerae 0.0237 | [2] 0.0176 | P. vulgatus RND KO 0.0102 | P. vulgatus WT 0.00997 | [3] 0.0247 | [4] 0.00372

CN(C)CC/C=C1\c2ccccc2CSc2ccccc21 [Dosulepin hydrochloride]
inactive: [1] 0.992 | Shigella flexneri 0.995 | Vibrio cholerae 0.952 | [2] 0.998 | P. vulgatus RND KO 1.03 | P. vulgatus WT 1.02 | [3] 0.996 | [4] 0.942

Cn1cnc2c1c(=O)[nH]c(=O)n2C [Theobromine]
inactive: [1] 1.03 | Shigella flexneri 1.08 | Vibrio cholerae 1.04 | [2] 1.03 | P. vulgatus RND KO 1.02 | P. vulgatus WT 1.03 | [3] 1.01 | [4] 1.01

COc1cc2nc(N(C)CCCNC(=O)C3CCCO3)nc(N)c2cc1OC (stereo not drawn) [Alfuzosin hydrochloride]
inactive: [1] 1.01 | Shigella flexneri 1.03 | Vibrio cholerae 1.06 | [2] 0.978 | P. vulgatus RND KO 1.02 | P. vulgatus WT 1.08 | [3] 1.01 | [4] 1.01

CN(C)CCC(c1ccccc1)c1ccccn1 (stereo not drawn) [Pheniramine maleate]
inactive: [1] 0.996 | Shigella flexneri 1.04 | Vibrio cholerae 0.997 | [2] 1.01 | P. vulgatus RND KO 1.01 | P. vulgatus WT 1.02 | [3] 0.999 | [4] 1.01

CCCCOc1ccc(CC(=O)NO)cc1 [Bufexamac]
inactive: [1] 0.996 | Shigella flexneri 0.974 | Vibrio cholerae 1.01 | [2] 0.956 | P. vulgatus RND KO 1.01 | P. vulgatus WT 0.991 | [3] 0.997 | [4] 0.967

Nc1nc(=O)n([C@@H]2CS[C@H](CO)O2)cc1F [(-) Emtricitabine]
inactive: [1] 0.995 | Shigella flexneri 0.961 | Vibrio cholerae 0.993 | [2] 0.981 | P. vulgatus RND KO 0.983 | P. vulgatus WT 0.986 | [3] 0.998 | [4] 0.993

c1ccc2c(CC3=NCCN3)cccc2c1 [Naphazoline hydrochloride]
inactive: [1] 0.994 | Shigella flexneri 1.01 | Vibrio cholerae 1.01 | [2] 1 | P. vulgatus RND KO 0.958 | P. vulgatus WT 0.943 | [3] 0.992 | [4] 0.999

COc1cc(NS(=O)(=O)c2ccc(N)cc2)nc(OC)n1 [Sulfadimethoxine]
inactive: [1] 1.02 | Shigella flexneri 1.01 | Vibrio cholerae 1.02 | [2] 0.987 | P. vulgatus RND KO 0.994 | P. vulgatus WT 1.04 | [3] 1 | [4] 0.99

Cc1ncc([N+](=O)[O-])n1CC(C)O (stereo not drawn) [Secnidazole]
inactive: [1] 0.996 | Shigella flexneri 0.953 | Vibrio cholerae 0.99 | [2] 1 | [3] 1.01 | [4] 1
active: P. vulgatus RND KO 0.0215 | P. vulgatus WT 0.0204

CN1Cc2c(N)cccc2C(c2ccccc2)C1 (stereo not drawn) [Nomifensine maleate]
inactive: [1] 0.977 | Shigella flexneri 1.01 | Vibrio cholerae 0.961 | [2] 0.94 | P. vulgatus RND KO 1 | P. vulgatus WT 0.987 | [3] 0.997 | [4] 1

C[C@@H]1C[C@H]2[C@@H]3C[C@H](F)C4=CC(=O)C=C[C@]4(C)[C@@]3(F)[C@@H](O)C[C@]2(C)[C@@]1(O)C(=O)CO [Flumethasone]
inactive: [1] 0.995 | Shigella flexneri 0.994 | Vibrio cholerae 0.997 | [2] 0.993 | P. vulgatus RND KO 1.01 | P. vulgatus WT 1.02 | [3] 0.997 | [4] 1.01

Cc1nc2n(c(=O)c1CCN1CCC(c3noc4cc(F)ccc34)CC1)CCCC2 [Risperidone]
inactive: [1] 1 | Shigella flexneri 0.997 | Vibrio cholerae 0.995 | [2] 1 | P. vulgatus RND KO 1.03 | P. vulgatus WT 1.03 | [3] 0.997 | [4] 0.993

CC1=C(/C=C/C(C)=C/C=C/C(C)=C/C(=O)O)C(C)(C)CCC1 [Retinoic acid]
inactive: [1] 1 | Shigella flexneri 0.994 | Vibrio cholerae 1 | [2] 0.998 | P. vulgatus RND KO 0.996 | P. vulgatus WT 0.992 | [3] 1 | [4] 0.993

CC1(C)[C@@H](OC(=O)CCC(=O)O)CC[C@]2(C)[C@H]3C(=O)C=C4[C@@H]5C[C@@](C)(C(=O)O)CC[C@]5(C)CC[C@@]4(C)[C@]3(C)CC[C@@H]12 [Carbenoxolone disodium salt]
inactive: [1] 0.992 | Shigella flexneri 0.939 | Vibrio cholerae 0.971 | [2] 0.978 | P. vulgatus RND KO 0.967 | P. vulgatus WT 0.976 | [3] 0.997 | [4] 0.987
